# Where “and” joins values, the source holds several entries; their conditions need not be identical. Equal values may be shown once. Records with an inconclusive call do not appear. Where a call stands in place of a potency, no number is given. Calls of active or inactive are those of the source. Unless noted, calls come from the whole dose curve; as a rule, active = well fitted curve in the direction sought with a large enough effect; inconclusive = small, poorly fitted or top-dose-only effect, or another doubt; inactive = no such curve, though single readings can be large; an effect the other way counts as inactive or inconclusive.
# Legend:
# [1] = Primary qHTS for small molecule stabilizers of the endoplasmic reticulum resident proteome: Secreted ER Calcium Modulated Protein (SERCaMP) assay (AID 1508630)
# How it was run: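 GLuc-SERCaMP-expressing SH-SY5Y cells, pretreated 16 h with compound, are challenged with thapsigargin to empty ER calcium stores; after 4 h, coelenterazine is added directly to the medium and luminescence is imaged.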
# [2] = target: Cytochrome P450 2D6 (Homo sapiens) (UniProt P10635); assay: Cytochrome P450 family 2 subfamily D member 6 (CYP2D6) small molecule antagonists: luciferase biochemical (cell-free) qHTS assay (AID 1645840; active = well fitted curve in the direction sought with a large enough effect in the repeat runs; an effect the other way counts as inactive or inconclusive; note: nearly all actives have a fitted effect of over 55% in size; note: potency is the fitted concentration of half-maximal effect)
# Chain of Cytochrome P450 2D6 (Homo sapiens) (P10635 whole entry, looked up): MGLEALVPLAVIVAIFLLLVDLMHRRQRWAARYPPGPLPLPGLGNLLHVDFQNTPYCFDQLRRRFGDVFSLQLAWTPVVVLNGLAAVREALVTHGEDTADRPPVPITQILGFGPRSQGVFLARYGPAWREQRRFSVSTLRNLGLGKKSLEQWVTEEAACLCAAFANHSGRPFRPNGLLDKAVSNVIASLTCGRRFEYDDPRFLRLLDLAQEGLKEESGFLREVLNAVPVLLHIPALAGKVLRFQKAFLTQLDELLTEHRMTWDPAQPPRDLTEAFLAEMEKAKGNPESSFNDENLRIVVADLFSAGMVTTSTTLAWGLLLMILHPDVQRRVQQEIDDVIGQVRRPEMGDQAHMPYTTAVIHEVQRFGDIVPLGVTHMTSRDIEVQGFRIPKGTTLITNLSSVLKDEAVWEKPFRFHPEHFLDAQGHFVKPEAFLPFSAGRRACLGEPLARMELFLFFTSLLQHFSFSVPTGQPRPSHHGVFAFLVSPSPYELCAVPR
# How it was run: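 P450-Glo luminescent screen: recombinant CYP2D6 enzyme–proluciferin substrate mix preincubated with compound 10 min at room temperature, then NADPH regeneration added for 1 h at room temperature. Detection reagent added for 20 min; luciferin light read as relative luminescence units.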
# [3] = target: Cytochrome P450 2C9 (Homo sapiens) (UniProt P11712); assay: Cytochrome P450 family 2 subfamily C member 9 (CYP2C9) small molecule antagonists: luciferase biochemical (cell-free) qHTS assay (AID 1645842; active = well fitted curve in the direction sought with a large enough effect in the repeat runs; an effect the other way counts as inactive or inconclusive; note: nearly all actives have a fitted effect of over 55% in size; note: potency is the fitted concentration of half-maximal effect)
# Chain of Cytochrome P450 2C9 (Homo sapiens) (P11712 whole entry, looked up): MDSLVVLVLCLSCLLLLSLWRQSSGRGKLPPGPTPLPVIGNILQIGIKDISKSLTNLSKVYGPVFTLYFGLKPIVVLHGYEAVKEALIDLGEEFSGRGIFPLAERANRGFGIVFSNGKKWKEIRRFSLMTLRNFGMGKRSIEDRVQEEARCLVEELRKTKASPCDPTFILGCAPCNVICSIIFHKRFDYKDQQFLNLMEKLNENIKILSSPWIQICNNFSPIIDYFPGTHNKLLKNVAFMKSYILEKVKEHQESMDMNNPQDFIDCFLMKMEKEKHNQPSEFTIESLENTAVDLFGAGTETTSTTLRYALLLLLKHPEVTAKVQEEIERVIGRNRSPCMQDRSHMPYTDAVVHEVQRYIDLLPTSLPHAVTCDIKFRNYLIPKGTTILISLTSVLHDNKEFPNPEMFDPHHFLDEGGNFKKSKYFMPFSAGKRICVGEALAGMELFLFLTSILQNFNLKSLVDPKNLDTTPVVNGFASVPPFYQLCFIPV
# How it was run: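 Luminescence, after 20 min with luciferin detection reagent, reflected CYP2C9 turnover during a 1 h NADPH-driven reaction at 37C. Enzyme-substrate mix contained 0.4% bovine serum albumin and was preincubated with compound 10 min at room temperature.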
# [4] = Primary qHTS for inhibitors of nuclear receptor binding SET domain protein 2 (NSD2) in an isogenic RCH-ACV NSD2 p.E1099K mutant (9B) (AID 1645876); note: nearly all actives have a fitted effect of over 70% in size; note: potency is the fitted concentration of half-maximal effect
# [5] = Primary qHTS for inhibitors of nuclear receptor binding SET domain protein 2 (NSD2) in an RCH-ACV wild type WT cells (2C) (AID 1645877); note: nearly all actives have a fitted effect of over 70% in size; note: potency is the fitted concentration of half-maximal effect
# [6] = target: N-terminal Xaa-Pro-Lys N-methyltransferase 1 (Homo sapiens) (UniProt Q9BV86); assay: Confirmatory qHTS for Inhibitors of N-terminal methyltransferase 1 (NTMT1): MTaseGlo Assay (AID 1645874); note: potency is the fitted concentration of half-maximal effect; nearly all actives have a fitted effect of over 65% in size
# Chain of N-terminal Xaa-Pro-Lys N-methyltransferase 1 (Homo sapiens) (Q9BV86 whole entry, looked up): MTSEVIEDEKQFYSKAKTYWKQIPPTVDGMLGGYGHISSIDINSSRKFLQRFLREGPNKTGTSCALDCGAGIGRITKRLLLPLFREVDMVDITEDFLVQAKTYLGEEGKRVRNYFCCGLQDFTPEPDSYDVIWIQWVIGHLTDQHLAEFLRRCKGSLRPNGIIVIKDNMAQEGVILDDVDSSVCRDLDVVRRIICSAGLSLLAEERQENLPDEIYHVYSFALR
# How it was run: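 Preincubation of NTMT1 (125 nM) plus SAM (100 uM) with test compounds lasted 15 min; methylation of 1 uM SPKRIA then proceeded 30 min in the dark at room temperature. Luciferase signal reported SAH produced.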
# [7] = A High-Content qHTS Against Drug Library for the Identification of Small Molecules that Inhibit DYT1 Early Onset Primary Dystonia-Associated Cell Pathology (AID 1645839; calls by dose curve; note: series mostly up to about 46 µM)
# Description: Nicole Calakos M.D., Ph.D.
# Duke University School of Medicine, Durham, NC
# In DYT1 dystonia due to delGAG in the TOR1A gene, there is a robust and widely replicated finding of TorsinA protein mislocalization caused when the mutant protein is in excess of the wildtype protein (1-7). Stable HEK293 cell lines were created that replicate this phenomenon. Inducible expression of an EGFP-hu delE TorsinA encoding cDNA causes pronounced punctate cellular distribution. […] This phenotypic difference in EGFP-huTorsinA fusion protein distribution serves as an indicator of cell pathology. […] RNAi screen results with the assay were validated in DYT1 patient cell phenotypes, intersected with a known dystonia gene, and led to discovery of new human genetic dystonia associations.
# The bioassay described herein is a high-content image screen with two readouts. The "%pathology" readout is the primary qHTS data channel, while the "cellcount" is the counterscreen qHTS channel. Desired active compounds are those that show inhibition in %pathology channel but no activity or minimal toxicity in cellcount readout.
# 1. Kustedjo, K., Bracey, M.H., and Cravatt, B.F. (2000). […] J. Biol. Chem. 275, 27933 - 27939.
# 2. Bragg, D.C., Kaufman, C.A., Kock, N., and Breakefield, X.O. (2004). Inhibition of N-linked glycosylation prevents inclusion formation by the dystonia-related mutant form of torsinA. Mol. Cell. Neurosci. 27, 417 - 426.
# 3. Gonzalez-Alegre, P., and Paulson, H.L. (2004). Aberrant Cellular Behavior of Mutant TorsinA Implicates Nuclear Envelope Dysfunction in DYT1 Dystonia. J. Neurosci. 24, 2593 - 2601.
# 4. Goodchild, R.E., and Dauer, W.T. (2004). Mislocalization to the nuclear envelope: an effect of the dystonia-causing torsinA mutation. Proc. Natl. Acad. Sci. U. S. A. 101, 847 - 852.
# 5. Kock, N., Allchorne, A.J., Sena-Esteves, M., Woolf, C.J., and Breakefield, X.O. (2006). RNAi blocks DYT1 mutant torsinA inclusions in neurons. Neurosci. Lett. 395, 201 - 205.
# 6. Hewett, J.W., Nery, F.C., Niland, B., Ge, P., Tan, P., Hadwiger, P., Tannous, B.A., Sah, D.W.Y., and Breakefield, X.O. (2008). siRNA knock-down of mutant torsinA restores processing through secretory pathway in DYT1 dystonia cells. Hum. Mol. Genet. 17, 1436 - 1445.
# 7. Calakos, N., Patel, V.D., Gottron, M., Wang, G., Tran-Viet, K.N., Brewington, D., Beyer, J.L., Steffens, D.C., Krishnan, R.R., and Zuchner, S. (2010). Functional evidence implicating a novel TOR1A mutation in idiopathic, late-onset focal dystonia. J. Med. Genet. 47, 646 - 650.
# 8. Rittiner* JE, Caffall* ZF, Hernandez-Martinez R, Sanderson SM, Pearson JL, Tsukayama KK, Liu AY, Xiao C, Tracy S, Shipman MK, Hickey P, Johnson J, Scott B, Stacy M, Saunders-Pullman R, Bressman S, Simonyan K, Sharma N, Ozelius LJ, Cirulli ET, Calakos N. Functional Genomic Analyses of Mendelian and Sporadic Disease Identify Impaired eIF2alpha Signaling as a Generalizable Mechanism for Dystonia. Neuron. 2016 Dec 21;92(6):1238-1251. doi: 10.1016/j.neuron.2016.11.012. Epub 2016 Dec 8. PMID: 27939583; PMCID: PMC5320521.
# High-content, High-throughput Drug Screening Assay
# The TorsinA mislocalization assay was modified from the previously published assay to accommodate compound testing in 1536 well format.1 Briefly, Flp-In T-REx 293 cells from Invitrogen in which a single copy of a cDNA is recombined into a specific genomic locus was used to create tetracycline-inducible expression of cDNA encoding either EGFP-hTOR1A (WT) or EGFP-delE hTOR1A (DYT1). […]
# [8] = target: Cytochrome P450 3A4 (Homo sapiens) (UniProt P08684); assay: Cytochrome P450 family 3 subfamily A member 4 (CYP3A4) small molecule antagonists: luciferase qHTS assay (AID 1645841; active = well fitted curve in the direction sought with a large enough effect in the repeat runs; an effect the other way counts as inactive or inconclusive; note: nearly all actives have a fitted effect of over 45% in size)
# Chain of Cytochrome P450 3A4 (Homo sapiens) (P08684 whole entry, looked up): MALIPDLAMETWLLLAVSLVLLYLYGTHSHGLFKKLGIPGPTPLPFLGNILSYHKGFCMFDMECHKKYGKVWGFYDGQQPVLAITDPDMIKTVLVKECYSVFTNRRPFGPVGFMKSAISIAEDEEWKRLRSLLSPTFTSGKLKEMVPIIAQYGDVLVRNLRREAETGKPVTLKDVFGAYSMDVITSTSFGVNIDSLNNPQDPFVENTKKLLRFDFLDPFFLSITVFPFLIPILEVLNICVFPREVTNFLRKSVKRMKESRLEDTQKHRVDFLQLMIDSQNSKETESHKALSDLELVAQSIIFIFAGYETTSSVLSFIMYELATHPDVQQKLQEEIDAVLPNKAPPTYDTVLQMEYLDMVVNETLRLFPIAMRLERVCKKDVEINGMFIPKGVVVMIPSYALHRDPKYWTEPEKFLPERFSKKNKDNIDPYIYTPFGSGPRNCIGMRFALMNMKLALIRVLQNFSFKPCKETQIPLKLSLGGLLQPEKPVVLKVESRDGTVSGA
# How it was run: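 Luminescent CYP3A4 activity readout: compounds plus enzyme-substrate mix 10 min at room temperature, reaction started with NADPH regenerating system for 1 h, stopped with detection reagent, read after 20 min. Ketoconazole served as control.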
smiles,measurement,setting,value
COc1ccc(-c2cc3nccn3c(Nc3ncccc3C(N)=O)n2)cc1OC,Potency,[1],inactive
same,Potency,[2],inactive
same,Potency,[3],5.35 µM (active)
same,Potency,[4],0.649 µM (active)
same,Potency,[5],0.728 µM (active)
COc1cc2ncnc(Nc3cc(Br)c(O)c(Br)c3)c2cc1OC,Potency,[1],inactive
same,Potency,[2],inactive
CN(C)CCOc1ccc(-c2nc(-c3ccc4c(c3)CCC4=NO)c(-c3ccncc3)[nH]2)cc1,Potency,[1],inactive
C[C@@]1(c2cc(-c3cncnc3)c(F)cc2F)CCSC(N)=N1,Potency,[1],inactive
same,Potency,[2],6.74 µM (active)
same,Potency,[3],16.9 µM (active)
same,Potency,[4],inactive
same,Potency,[5],inactive
O=c1[nH]nc(OCCCc2ccc(Cl)cc2)c(NCc2cccnc2)c1Br,Potency,[1],inactive
same,Potency,[2],10.7 µM (active)
same,Potency,[3],1.51 µM (active)
same,Potency,[4],8.17 µM (active)
same,Potency,[5],9.16 µM (active)
CCN1CCC(n2cc(CNc3cc(Cl)c4ncc(C#N)c(Nc5ccc(F)c(Cl)c5)c4c3)nn2)CC1,Potency,[1],inactive
same,Potency,[2],12 µM (active)
same,Potency,[3],7.56 µM (active)
same,Potency,[6],10 µM (active)
same,Potency,[4],23.5 µM (active)
same,Potency,[5],18.6 µM (active)
CN1[C@H]2CC[C@H]1CC(OC(=O)c1c[nH]c3ccccc13)C2 (stereo not given in full),Potency,[1],inactive
same,Potency,[2],12 µM (active)
same,Potency,[3],inactive
NC(N)=Nc1nc(CSCCC(N)=NS(N)(=O)=O)cs1,Potency,[1],inactive
COc1ccc(-c2cc(=O)c3c(O)cc(O[C@@H]4O[C@H](CO[C@@H]5O[C@@H](C)[C@H](O)[C@@H](O)[C@@H]5O)[C@@H](O)[C@H](O)[C@@H]4O)cc3o2)cc1O,Potency,[1],inactive
CN(C)c1ccc(-c2nc3ncc(Cl)c(N4CCN(CC(=O)Nc5nccs5)CC4)c3[nH]2)cc1,Potency,[1],inactive
same,Potency,[2],inactive
same,Potency,[3],0.536 µM (active)
O=C(O)C1=NC(C(=O)O)CC(C=CN2c3cc(O)c(OC4OC(CO)C(O)C(O)C4O)cc3CC2C(=O)O)=C1 (stereo not given),Potency,[1],inactive
C[C@H]1O[C@@H](n2cc(F)c(=O)[nH]c2=O)[C@H](O)[C@H]1O,Potency,[1],inactive
COc1c(C)c2c(c(O)c1CC=C(C)CCC(=O)O)C(=O)OC2,Potency,[1],inactive
CCN1C[C@H](C)n2c(c(O)c3c(=O)n(Cc4ccc(F)c(Cl)c4)nc(C(=O)NC)c32)C1=O,Potency,[1],inactive
same,Potency,[2],inactive
same,Potency,[3],8.49 µM (active)
same,Potency,[4],inactive
same,Potency,[5],inactive
CCc1cc(-c2n[nH]c(C)c2-c2ccc3c(c2)OCCO3)c(O)cc1O,Potency,[1],inactive
same,Potency,[2],4.25 µM (active)
same,Potency,[3],0.756 µM (active)
same,Potency,[4],8.33 µM (active)
COc1ccnc(CS(=O)c2nc3ccc(OC(F)F)cc3[nH]2)c1OC (stereo not given),Potency,[1],inactive
same,outcome,[7],inactive
same,Potency,[3],27.5 µM (active) and 21.3 µM (active)
same,Potency,[4],15 µM (active) and 18.6 µM (active)
same,Potency,[5],15 µM (active) and 18.6 µM (active)
Cc1cnc(-c2cc(N3CCN(C(=O)CCS(C)(=O)=O)CC3)ncc2Cl)c(C)c1,Potency,[1],inactive
same,Potency,[2],inactive
same,Potency,[3],21.3 µM (active)
same,Potency,[4],inactive
same,Potency,[5],inactive
CC(C)(OCc1nn(Cc2ccccc2)c2ccccc12)C(=O)O,Potency,[1],inactive
same,Potency,[2],inactive
same,outcome,[8],inactive
same,Potency,[3],inactive
same,Potency,[4],inactive
same,Potency,[5],inactive

# — PubChem BioAssay (NCATS)
